In PubChem BioAssay (NCATS):
Records with an inconclusive call do not appear. Unmarked numbers belong to inactive results. Active and inactive are the calls of the source. Calls follow the shape of the dose curve; as a rule, active = well fitted cell-killing curve with a large enough effect; inconclusive = small, poorly fitted or top-dose-only effect, or effect the other way; inactive = flat fitted curve, though single readings scatter.

Assay: qHTS assay for cell viability of the p53RE-bla HCT-116 cell line (AID 743292); also: nearly all actives have a fitted effect of over 55% in size
Settings: p53RE-bla HCT-116 viability, ATP luminescence, 16 h; series mostly up to 95 µM; activity change, negative = cytotoxicity: at the top concentration
From the text: U.S. Tox21 Program National Center for Advancing Translational Sciences [NCATS] NIH Chemical Genomics Center [NCGC] U.S. Environmental Protection Agency [EPA] National Institutes of Environmental Health Sciences [NIEHS] National Toxicology Program [NTP] U.S. Food and Drug Administration [FDA] Tox21 Assay Overview: The CellTiter-Glo Luminescent Cell Viability Assay (Promega, Madison, WI) is a homogeneous method to determine the number of viable cells in culture based on quantitation of the ATP present, which signals the presence of metabolically active cells. This cell viability assay was used to screen environmental chemicals in the CellSensor p53RE-bla HCT-116 cell line (Invitrogen).
Tox21 Assay Protocol Summary: Cell viability after compound treatment was measured using a luciferase-coupled ATP quantitation assay (CellTiter-Glo viability assay, Promega, Madison, WI) in CellSensor p53RE-bla HCT-116 cell line (Invitrogen). Total intracellular ATP content corresponds to the number of metabolically competent cells after compound treatment. The cells were dispensed at 4,000 cells/5 uL/well in 1,536-well white/solid bottom assay plates using a Flying Reagent Dispenser (Aurora Discovery, San Diego, CA). The cells were incubated for 5 h at 37 C, followed by the addition of 23 nL of compounds dissolved in DMSO, positive controls or DMSO only using a pintool work station (Kalypsys, San Diego, CA). The assay plates were incubated for 16 h at 37 C, followed by the addition of 5 uL/well of CellTiter-Glo reagent. After 30 min incubation at room temperature, the luminescence intensity of the plates was measured using a ViewLux plate reader (PerkinElmer, Shelton, CT).
% is scaled to controls: 0 for no effect and ±100 for the full control effect; potency is read from the fitted curve at half-maximal effect.

SMILES	Potency	activity change, negative = cytotoxicity
COc1cc2c(c(OC)c1OC)-c1ccc(OC)c(=O)cc1[C@@H](NC(C)=O)CC2	inactive	
COc1ccc2c(c1)c(CC(=O)O)c(C)n2C(=O)c1ccc(Cl)cc1	inactive	
COc1ccc2[nH]cc(CCNC(C)=O)c2c1	inactive	
CN(Cc1cnc2nc(N)nc(N)c2n1)c1ccc(C(=O)N[C@@H](CCC(=O)O)C(=O)O)cc1	282 nM (active)	
CC#C[C@]1(O)CC[C@H]2[C@@H]3CCC4=CC(=O)CCC4=C3[C@@H](c3ccc(N(C)C)cc3)C[C@@]21C		-20.1%
CCOC(=O)C(C)(C)Oc1ccc(Cl)cc1		-2.86%
O=C(CCCN1CCC(O)(c2ccc(Cl)cc2)CC1)c1ccc(F)cc1		-7.34%
Cc1ccc(-c2cc(C(F)(F)F)nn2-c2ccc(S(N)(=O)=O)cc2)cc1		-1.9%
Cc1cn([C@H]2C[C@H](N=[N+]=[N-])[C@@H](CO)O2)c(=O)[nH]c1=O	inactive	
NS(=O)(=O)c1cc2c(cc1Cl)NCNS2(=O)=O	inactive	
CN(C)CCOC(c1ccccc1)c1ccccc1		7.5%
CC(C)NCC(O)c1ccc(O)c(O)c1 (centres undefined)	inactive	
O=c1c(-c2ccc(O)cc2)coc2cc(O)cc(O)c12	inactive	
Cc1cn([C@H]2C=C[C@@H](CO)O2)c(=O)[nH]c1=O	inactive	
Cn1c(=O)c2c(ncn2C)n(C)c1=O	inactive	
Nc1c2c(nc3ccccc13)CCCC2		-9.7%
CC(C)(Oc1ccc(C2CC2(Cl)Cl)cc1)C(=O)O (centres undefined)		-7.95%
NCCS(=O)(=O)O		2.32%
CC(COc1ccccc1)N(CCCl)Cc1ccccc1 (centres undefined)	inactive	
CC(C)C(=O)Nc1ccc([N+](=O)[O-])c(C(F)(F)F)c1	inactive	
O=c1[nH]cc(F)c(=O)[nH]1		-18.6%
COc1ccc(CCN(C)CCCC(C#N)(c2ccc(OC)c(OC)c2)C(C)C)cc1OC (centres undefined)		-12.5%
CC(C)Cc1ccc(C(C)C(=O)O)cc1 (centres undefined)		-1.79%
Cn1cnc2c1c(=O)[nH]c(=O)n2C		6.29%
C[C@](N)(Cc1ccc(O)c(O)c1)C(=O)O		2%
Cn1c(=O)c2[nH]cnc2n(C)c1=O		7.64%
CCC1(c2ccccc2)C(=O)NCNC1=O	inactive	
N[C@@H](Cc1c[nH]c2ccc(O)cc12)C(=O)O		6.59%
Nc1ccn([C@H]2CC[C@@H](CO)O2)c(=O)n1	inactive	
